Assay results published in PubChem BioAssay (Tox21).
Where “and” joins values, the source holds several entries; their conditions need not be identical. Identical values can stand only once. Results filed as inconclusive are left out. The source holds several records for some structures; these can differ, active in one and inactive in another. Calls of active or inactive are those of the source. Unless noted, calls come from the whole dose curve; as a rule, active = well fitted curve in the direction sought with a large enough effect in the repeat runs; inconclusive = weak or mixed curves; inactive = no such curve, though single readings can be large; an effect the other way counts as inactive or inconclusive.

Experiments:
[1] = biological target: Luciferin 4-monooxygenase (Photinus pyralis) (UniProt P08659); assay: qHTS assay to identify small molecule inhibitors of firefly luciferase (AID 1224835); note: nearly all actives have a fitted effect of over 25% in size; note: potency is the fitted concentration of half-maximal effect; conditions: purified P. pyralis luciferase, luminescence inhibition; series mostly up to 115 µM
Procedure, shortened: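 Quantitative HTS format; KM concentrations of both substrates. Purified P. pyralis FLuc activity quantified from luminescence images.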

[2] = qHTS assay to identify small molecule agonists of the constitutive androstane receptor (CAR) signaling pathway - cell viability counter screen (AID 1224836); conditions: HepG2-CYP2B6-hCAR viability, CellTiter-Fluor, 23 h, PK11195 added to every well; series mostly up to 92.4 µM; note: nearly all actives have a fitted effect of over 45% in size
Procedure, shortened: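 Double-stable HepG2 hepatoma cells (hCAR plus CYP2B6-2.2kb) are treated for 23 h at 37 C with test compounds in 15-point concentration series. PK11195 at 0.75 uM final is co-added. Cell viability is quantified by CellTiter-Fluor.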

[3] = qHTS assay to identify small molecule antagonists of the constitutive androstane receptor (CAR) signaling pathway - cell viability counter screen (AID 1224837); conditions: HepG2-CYP2B6-hCAR viability, CellTiter-Fluor, 23 h, co-treated with 50 nM CITCO; series mostly up to 92.4 µM; note: nearly all actives have a fitted effect of over 45% in size
Procedure, shortened: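 HepG2 cells stably carrying hCAR and CYP2B6-2.2kb reporter, stimulated with 50 nM CITCO and compounds at 15 concentrations for 23 h at 37 C. Viability measured by CellTiter-Fluor fluorescence.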

[4] = qHTS assay to identify small molecule antagonists of the estrogen related receptor signaling pathway with the pleiotropic PPARgamma coactivator (PGC) from Tox21 10K library - cell viability counter screen (AID 1224840; active = well fitted cell-killing curve with a large enough effect in the repeat runs, not every such curve was filed as active; note: nearly all actives have a fitted effect of over 40% in size; note: potency is the fitted concentration of half-maximal effect); conditions: PGC/ERR reporter cells viability, CellTiter-Fluor, 17.5 h; series mostly up to 92.4 µM
Procedure, shortened: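 PGC/ERR cells (2,000/well) plated 6 h, then compound-treated for 17.5 h at 37 C. Viability measured by CellTiter-Fluor fluorescence after 30 min at 37 C, multiplexed with the pathway assay.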

[5] = qHTS assay to identify small molecule antagonists of the estrogen related receptor signaling pathway with the pleiotropic PPARgamma coactivator (PGC) from Tox21 10K library (AID 1224841; call rule not given here; note: actives are mostly falling curves and most rising ones were filed inactive; nearly all actives have a fitted effect of over 50% in size; note: potency is the fitted concentration of half-maximal effect); conditions: PGC/ERR reporter cell line, ONE-Glo luciferase, 18 h; series mostly up to 92.4 µM
Procedure, shortened: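 PGC/ERR cell line, 2,000 cells/well, pre-incubated 6 hours at 37 C, then exposed to compounds for 18 hours at 37 C; luciferase read with One-Glo luminescence after 30 min at room temperature.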

[6] = qHTS assay to identify small molecule agonists of the estrogen related receptor signaling pathway with the pleiotropic PPARgamma coactivator (PGC) from Tox21 10K library (AID 1224842); conditions: PGC/ERR reporter cell line, luciferase ONE-Glo, 18 h; series mostly up to 92.4 µM; note: nearly all actives have a fitted effect of over 15% in size
Procedure, shortened: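 PGC/ERR reporter cells (NTP line) were seeded 2,000 per well, rested 6 h at 37 C/5% CO2, then pin-dosed with compounds in DMSO for 18 h at 37 C; luciferase read by One-Glo luminescence after 30 min at room temperature.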

[7] = biological target: Nuclear receptor subfamily 1 group I member 3 (Homo sapiens) (UniProt Q14994); assay: qHTS assay to identify small molecule antagonists of the constitutive androstane receptor (CAR) signaling pathway (AID 1224838); conditions: HepG2-CYP2B6-hCAR luciferase, CITCO-stimulated, 24 h; series mostly up to 92.4 µM; note: nearly all actives have a fitted effect of over 40% in size; note: potency is the fitted concentration of half-maximal effect
Procedure, shortened: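 HepG2 cells stably carrying hCAR and a CYP2B6-2.2kb luciferase reporter, seeded 4 hrs before compound (15 concentrations). Stimulated with 50 nM CITCO for 24 hr at 37 C. ONE-Glo luminescence read after 30 min at room temperature.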

[8] = biological target: Nuclear receptor subfamily 1 group I member 3 (Homo sapiens) (UniProt Q14994); assay: qHTS assay to identify small molecule agonists of the constitutive androstane receptor (CAR) signaling pathway (AID 1224839); conditions: HepG2 hCAR CYP2B6-luciferase, agonist mode, 24 h; series mostly up to 92.4 µM; note: nearly all actives have a fitted effect of over 15% in size; note: potency is the fitted concentration of half-maximal effect
Procedure, shortened: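 Readout: firefly luciferase luminescence via ONE-Glo. System: HepG2 double-stable for hCAR and CYP2B6-2.2kb. Conditions: 15-point compound titration, PK11195 at 0.75 uM final, 24 h incubation.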
% is set by controls: 0 for no effect and ±100 for the full control effect.

Nuclear receptor subfamily 1 group I member 3 (Homo sapiens), sequence (Q14994 whole entry, looked up): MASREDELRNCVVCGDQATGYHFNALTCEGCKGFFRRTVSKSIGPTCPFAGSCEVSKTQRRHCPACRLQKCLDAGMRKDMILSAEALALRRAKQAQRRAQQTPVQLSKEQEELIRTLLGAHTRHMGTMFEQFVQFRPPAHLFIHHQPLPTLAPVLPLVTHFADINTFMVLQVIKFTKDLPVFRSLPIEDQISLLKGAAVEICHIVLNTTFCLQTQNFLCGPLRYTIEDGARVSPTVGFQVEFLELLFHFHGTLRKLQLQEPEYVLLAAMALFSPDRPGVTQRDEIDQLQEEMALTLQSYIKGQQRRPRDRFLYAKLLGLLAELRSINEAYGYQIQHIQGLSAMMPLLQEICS
Luciferin 4-monooxygenase (Photinus pyralis), sequence (P08659 whole entry, looked up): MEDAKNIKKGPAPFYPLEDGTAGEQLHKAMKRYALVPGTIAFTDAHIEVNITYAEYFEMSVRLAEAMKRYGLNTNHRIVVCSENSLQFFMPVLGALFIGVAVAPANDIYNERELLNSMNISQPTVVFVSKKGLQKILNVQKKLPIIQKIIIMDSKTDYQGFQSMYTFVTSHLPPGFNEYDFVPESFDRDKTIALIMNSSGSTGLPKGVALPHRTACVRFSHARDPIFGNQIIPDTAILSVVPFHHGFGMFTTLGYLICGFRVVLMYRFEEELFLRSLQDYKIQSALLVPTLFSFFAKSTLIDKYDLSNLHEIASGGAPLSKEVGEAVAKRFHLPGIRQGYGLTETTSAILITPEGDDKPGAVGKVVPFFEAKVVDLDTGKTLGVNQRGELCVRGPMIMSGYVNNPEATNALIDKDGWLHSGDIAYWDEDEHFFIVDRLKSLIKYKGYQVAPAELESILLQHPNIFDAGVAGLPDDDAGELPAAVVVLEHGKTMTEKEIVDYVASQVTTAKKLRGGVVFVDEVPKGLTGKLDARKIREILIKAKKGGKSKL

CNC(=O)Oc1cc(C)c(N(C)C)c(C)c1
inactive: Potency [1] | Potency [2] | Potency [3] | Potency [4] | Potency [5] | Potency [6]

CCC(C)C(C)(COC(N)=O)COC(N)=O (stereo unspecified)
inactive: Potency [1] | Potency [2] | Potency [7] | Potency [8] | Potency [4] | Potency [5] | Potency [6]

NCCOS(=O)(=O)O
inactive: Potency [1] | Potency [2] | Potency [3] | Potency [4]

CCN(CCO)CCn1c(Cc2ccccc2)nc2c1c(=O)n(C)c(=O)n2C
inactive: Potency [1] | Potency [2] | Potency [3] | Potency [7] | Potency [8] | Potency [4] | Potency [5] | Potency [6]

COC[C@@H](NC(C)=O)C(=O)NCc1ccccc1
inactive: Potency [1] | Potency [2] | Potency [3] | Potency [4] | Potency [5] | Potency [6]

CCOP(=O)(CN(CCO)CCO)OCC
inactive: Potency [1] | Potency [2] | Potency [3] | Potency [4]

Cn1c(N)nc2c3cccnc3ccc21
active: Potency [8] 32.7 µM
inactive: Potency [7] | Potency [4]

CCNc1nc(Cl)nc(NC(C)(C)C)n1
inactive: Potency [1] | Potency [2] | Potency [7] | Potency [4]

Cc1ccc2cc(C)ccc2c1
inactive: Potency [2] | Potency [7] | Potency [8] | Potency [5] | Potency [6]

Cl/C=C/CCl
inactive: Potency [1] | Potency [2] | Potency [7] | Potency [8] | Potency [5] | Potency [6]

O=C(Cl)c1ccccc1
inactive: Potency [1] | Potency [2] | Potency [7] | Potency [8] | Potency [4] | Potency [5] | Potency [6]

NC(=O)CS(=O)C(c1ccccc1)c1ccccc1 (stereo unspecified)
inactive: Potency [1] | Potency [2] | Potency [7] | Potency [8] | Potency [4] | Potency [5] | Potency [6]

C/C=C/CC#N
inactive: Potency [1] | Potency [2] | Potency [3] | Potency [7] | Potency [8] | Potency [4]

NNC(N)=O
inactive: Potency [1] | Potency [2] | Potency [3] | Potency [7] | Potency [8] | Potency [4]

CCCCCCC(=O)CCCCCC/C=C/C[C@@H](O)[C@H](O)[C@@](N)(CO)C(=O)O
inactive: activity change, negative = inhibition [1] -3.87% [at 23.6 µM] | viability change, negative = cytotoxic [2] 6.33% [at 19 µM] | activity change, negative = cytotoxicity [3] -0.0318% [at 19 µM] | activity, negative = inhibition [7] -1.56% [at 19 µM] | activation [8] -1.84% [at 19 µM] | viability change, negative = cytotoxic [4] 12.4% [at 19 µM]

CCCCOC(C)=O
inactive: Potency [1] | Potency [2] | Potency [4]

Cc1ccc(Cl)c(O)c1
inactive: Potency [1] | Potency [2] | Potency [3] | Potency [7] | Potency [8] | Potency [4] | Potency [5] | Potency [6]

C/C(=N\NC(=O)Nc1cc(F)cc(F)c1)c1ncccc1C(=O)O
inactive: Potency [1] | Potency [2] | Potency [3] | Potency [7] | Potency [8] | Potency [4]

N#CC(Br)(Br)C(N)=O
inactive: Potency [1] | Potency [2] | Potency [3] | Potency [4]

O=C(NC(O)C(Cl)(Cl)Cl)NC(O)C(Cl)(Cl)Cl (stereo unspecified)
inactive: Potency [1] | Potency [3] | Potency [4]

CCc1cc(OC)c(C[C@H](C)N)cc1OC
inactive: Potency [1] | Potency [2] | Potency [3] | Potency [7] | Potency [8] | Potency [4]

CCC(=O)OC1(c2ccccc2)CCN(C)CC1
inactive: Potency [1] | Potency [2] | Potency [3] | Potency [7] | Potency [8] | Potency [4]

O=C1C2CC=CCC2C(=O)N1SC(Cl)(Cl)Cl (stereo unspecified)
inactive: Potency [8] | Potency [6]
active: Potency [1] 25.1 µM and 31.2 µM | Potency [5] 7.66 µM and 47.8 µM
inactive and 30.1 µM (active): Potency [4]
inactive and 13.5 µM (active): Potency [7]

O=C(CCl)NCO
inactive: Potency [1] | Potency [3] | Potency [7] | Potency [8] | Potency [4] | Potency [5] | Potency [6]

CCOC(=O)CCl
inactive: Potency [1] | Potency [3] | Potency [7] | Potency [8] | Potency [4]

COc1ccc(CN2CCNCC2)c(OC)c1OC
inactive: Potency [1] | Potency [3] | Potency [7] | Potency [4] | Potency [5] | Potency [6]

CN1COCN(Cc2cnc(Cl)s2)/C1=N\[N+](=O)[O-]
inactive: Potency [1] | Potency [2] | Potency [3] | Potency [4]

C=CCN1CC[C@]23CCCC[C@H]2[C@H]1Cc1ccc(O)cc13
inactive: Potency [1] | Potency [3] | Potency [7] | Potency [8] | Potency [4] | Potency [5] | Potency [6]
